The list is not random: actives were taken first. Their share in the collection is about 3%.
esBAF inh: SWI/SNF esBAF complex inhibition; mouse ES cells, Bmi1-luciferase knock-in reporter, 24 h; 100% = twice the neutral-well signal; reporter increase, % at 12.5 µM; 2% of 350,000 active; in the data active means activation above about 40%; inconclusive means no clear call, values can overlap the other calls;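 further: 0% = median of the plate's neutral control wells and 100% = double that signal; a rise in the Bmi1 reporter signal indicates esBAF inhibition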
MITF TRPM1 HTS: MITF TRPM1 promoter activation in melanoma cells; AID 588334; activation, % at 12.5 µM; 0.75% of 300,000 active; SK-MEL-5 TRPM1-promoter luciferase, 24 h; % of positive control, neutral wells = 0;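 active means mean activation of at least 80% with every replicate also reaching 80%; inconclusive means mean reaches 80% but some replicate falls short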;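 further: 0% = neutral control wells and 100% = parthenolide positive control wells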
Statin myotox sup: suppression of simvastatin myotoxicity; C2C12 myotubes + simvastatin, ATP luminescence, 48 h; scaled: DMSO 0, geranylgeraniol control 100; rescue of ATP level, % at 7.49 µM; 0.78% of 330,000 active; AID 602340;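 active means mean ATP rescue above about 67%, or every replicate alone reaching that limit, limit read from the data, passing the limit was not always enough; inconclusive means no clear call, values can overlap the other calls; inactive means mean under the limit and some replicate under it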;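 further: myotubes were challenged with 10 µM simvastatin during compound exposure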
Wnt bcat act: Wnt/beta-catenin pathway activation | Wnt/beta-catenin reporter cell assay, activator, plate reader | activation, % at 9.35 µM | 1.2% of 300,000 active; in the data active means activation above about 30%, passing the limit was not always enough; inconclusive means no clear call, values can overlap the other calls;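 further: 0% = neutral control wells and 100% = positive control wells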
* marks the source's active call; other numbers are inactive results; ? = inconclusive; · = no result shown.

SMILES | esBAF inh | MITF TRPM1 HTS | Statin myotox sup | Wnt bcat act
CCOC(=O)/C=c1\s/c(=C\c2c(OCC)ccc3ccccc23)c(=O)n1CC(=O)NCC1CCCO1 (stereo unspecified) | · | -6 | · | ·
COc1cccc(NC(=O)CCN2CCN(c3ccccc3F)CC2)c1 | -1 | 19 | 78* | -7
CSCCC(=O)N1CCC(n2nccc2NC(=O)c2ccc3c(c2)OCO3)CC1 | 61* | 44 | -27 | 16
O=C(NCc1ccccc1)c1cc(C2CCCN(C(=O)c3cccs3)C2)on1 (stereo unspecified) | 1 | · | -9 | -2
Cc1ccc(N/C=C2\CCCCC2=O)nc1 | 20 | 45 | 2 | 1
CC(C)C(=O)Nc1ccc2c(c1)C(=O)N(C)[C@H]1CC[C@H](CC(=O)N[C@H](C)c3ccccc3)O[C@@H]1CO2 | -3 | · | -3 | ·
CCN(CC)CC(C)(C)COC(=O)c1oc2ccccc2c1C | · | 6 | · | -2
COCC(=O)Nc1ccc2c(c1)C(=O)N(C)C[C@@H](OC)[C@@H](C)CN(C(=O)NC(C)C)[C@H](C)CO2 | 1 | · | 8 | ·
Cc1ccccc1-c1ccc2c(c1)O[C@@H](CN(C)C(=O)Nc1ccc(F)cc1)[C@@H](C)CN([C@H](C)CO)S2(=O)=O | -1 | · | 7 | ·
COc1ccccc1C#Cc1cnc2c(c1)C(=O)N([C@H](C)CO)C[C@@H](C)[C@H](CN(C)C(=O)CC1CC1)O2 | 7 | · | 1 | ·
CC(Cc1cccnc1)NC(=O)c1cc(COc2c(F)cccc2F)on1 (stereo unspecified) | · | -2 | · | 1
C[n+]1c(/C=C/c2ccc(O)cc2)ccc2ccccc21 | 62* | 30 | -1 | 24
CCc1cnc(N2[C@H](C#N)[C@H](c3ccc(-c4cccc(F)c4)cc3)[C@@H]2CO)s1 | -4 | · | 11 | ·
Clc1ccccc1-c1nnc2sc(-c3ccc(Br)o3)nn12 | 13 | 4 | 19 | 0
Nc1ccc2oc(-c3cccc4ccccc34)nc2c1 | -33 | -46 | 89* | ·
COc1ccc(-c2nnc(NC(=O)c3c(OC)cccc3OC)s2)cc1 | 0 | · | 34 | 0
CCC(=O)N1C[C@H](C)[C@@H](OC)CN(C)C(=O)c2ccc(NC(=O)c3ccccc3)cc2OC[C@H]1C | 4 | · | -4 | ·
CNc1nc2c(Cl)cc(Cl)cc2s1 | · | · | · | 3
CCc1ccccc1NC(=O)CCN1C(=O)c2ccccc2C1=O | -7 | -3 | 133* | -1
C[C@H](CO)N1C[C@H](C)[C@H](CN(C)C(=O)Cc2ccccc2)OCCCC[C@H](C)Oc2ccc(NC(=O)NC3CCCCC3)cc2C1=O | 1 | · | · | ·
COc1ccc2cc(-c3nc4ccccc4n3C)c(=O)oc2c1 | 87* | 90* | 7 | 13
C[C@H](CO)N1C[C@H](C)[C@@H](CN(C)Cc2ccccc2)Oc2ccc(NC(=O)c3ccncc3)cc2C1=O | 5 | · | -3 | ·
O=C1N=c2ccccc2=C1c1sc(Nc2cccc(O)c2)nc1O | 51* | · | 9 | 1
Cn1c(CNc2ccccc2O)nc2ccccc21 | 48* | -6 | 29 | -9
Cc1ccc(-n2c(C)cc(C(=O)COC(=O)C3=NNC(=O)CC3)c2C)cc1 | -57 | -4 | 3 | ·
SMILES | esBAF inh | MITF TRPM1 HTS | Statin myotox sup | Wnt bcat act
O=C(CN(C(=O)CNS(=O)(=O)c1ccccc1)c1ccc(F)cc1)NCc1ccco1 | -1 | 7 | -3 | -3
O=C(Nc1ccc(N2CCCC2)cc1)c1cc2ccccc2o1 | 43* | 28 | 6 | 2
Nc1nc(SCc2ccccc2Cl)[nH]c(=O)c1-c1ccccc1 | 14 | 6 | -23 | ·
O=C(CSc1nc2ccccc2[nH]1)c1ccccc1F | 52* | 56 | 4 | ?
COC(=O)c1ccc(NC(=O)Nc2ccc(F)cc2F)cc1 | 79* | 50 | -4 | -4
O=C(N[C@H]1CC[C@H](CCn2cc(C3CCCCC3)nn2)O[C@H]1CO)c1cccnc1 | 2 | · | 1 | ·
COCC(=O)Nc1ccc2c(c1)OC[C@@H](C)N(Cc1ccccc1OC)C[C@@H](C)[C@H](OC)CN(C)C2=O | -2 | · | -10 | ·
O=C(NNS(=O)(=O)c1ccccc1)C1CCN(S(=O)(=O)c2ccccc2)CC1 | 2 | 12 | -1 | 42*
CCCN1CCN(CCCNC(=O)c2ccc3nc(N4CCC(C)CC4)sc3c2)CC1 | 55* | · | -10 | 12
CN(C)C(=O)C[C@@H]1CC[C@@H]2[C@H](COC[C@H](O)CN2Cc2ccc(C(F)(F)F)cc2)O1 | 0 | · | 22 | ·
CCCn1cc(NC(=O)c2cc(-c3ccccc3)on2)cn1 | 53* | 13 | -3 | ·
O=[N+]([O-])c1ccc(N/N=C/c2c[nH]c3ccccc23)cc1 | 34 | 52 | ? | 3
O=C(/C=C/Nc1ccc(F)cc1)c1ccc(Br)cc1 | · | 47 | · | 61*
CCOc1ccc(CSC(CC(=O)O)C(=O)O)cc1 (stereo unspecified) | -7 | -1 | 103* | 1
Cc1ccc(CN(C)C[C@@H]2OCc3cn(nn3)CCCC(=O)N([C@H](C)CO)C[C@H]2C)cc1 | -1 | · | 12 | ·
Cc1ccccc1-c1cnc(C(O)c2ccccc2)[nH]1 (stereo unspecified) | 49* | · | 10 | 0
Cc1cccc(Oc2coc3cc(OC(=O)c4cc5ccccc5oc4=O)ccc3c2=O)c1 | 54* | 42 | -3 | ·
CC(=O)N(C)C[C@H]1Oc2ncc(-c3ccc(C(=O)N(C)C)cc3)cc2C(=O)N([C@H](C)CO)C[C@@H]1C | 0 | · | 4 | ·
COc1ccccc1S(=O)(=O)Nc1ccc2c(c1)OC[C@@H](C)NC[C@@H](C)[C@@H](OC)CN(C)C2=O | -1 | · | -7 | ·
COc1cccc(-c2ncc3ccccc3c2COC(=O)N2CCOCC2)c1 | 53* | 41 | 2 | 3
C[C@H]1CN([C@@H](C)CO)C(=O)c2cc(C#CCN(C)C)cnc2O[C@H]1CN(C)Cc1ccccc1F | 1 | · | 10 | ·
COc1ccc(-n2c(SCC(=O)N3CCCCC3)nc(O)cc2=O)cc1 | 7 | 8 | 120* | 0
Cc1cccc(C)c1NC(=O)CNC(=O)Cc1c[nH]c2ccccc12 | 4 | -11 | -8 | -1
COc1ccc(NC(=O)C2Cc3ccccc3O/C2=N\O)cc1 (stereo unspecified) | 31 | 86* | 2 | 10
COc1ccc2c(c1)CCc1sc(NC(=O)c3ccco3)nc1-2 | 23 | 58 | -1 | ·
SMILES | esBAF inh | MITF TRPM1 HTS | Statin myotox sup | Wnt bcat act
O=c1c2cc(-c3ccccc3)sc2nc2n1CCC2 | · | · | · | 60*
CC1CN/C(=C\C(=O)c2ccc(Cl)cc2)C(=O)N1 (stereo unspecified) | -27 | -1 | 88* | 0
O=C(Cc1ccccc1)Nc1ccc(N2CCCC2)cc1 | 5 | 6 | -19 | -3
CCOC(=O)C(CNc1ccc(OCc2ccccc2)cc1)NC(=O)c1ccccc1 (stereo unspecified) | · | · | · | 44*
CCOC(=O)c1c(C)[nH]c(C)c1C(=O)COC(=O)c1cccc(C)c1O | -4 | 7 | 0 | ·
COc1cc(Cl)cc(/C=C/c2ccc3cccc(O)c3n2)c1OC | 30 | 11 | 20 | 17
CCOc1cc(/C=C/c2ccc3cccc([N+](=O)[O-])c3n2)ccc1O | · | 4 | · | 14
CC(C(=O)N1CCOCC1)N1C(=O)c2cccc3cccc(c23)C1=O (stereo unspecified) | · | -10 | · | 33*
CC(=O)NC(c1cc(Cl)c2cccnc2c1O)C(C)C (stereo unspecified) | -13 | -27 | 81* | 7
